Tests used:
Assay in all cases: DAPPL (digital affinity profiling via proximity ligation, sequencing); 10 mM Tris-HCl pH 7.5, 50 mM NaCl, 1 mM DTT, 4% glycerol, room temperature, 30 min; GST-TFs on glutathione beads, 16-mer random dsDNA library, 0.1% formaldehyde crosslink after washing; high values mean tight binding
Conditions in all cases: protein: recombinant; tags: N-terminal GST; dsDNA, one strand shown
FLI1 = target: T1, FLI1 (Homo sapiens, UniProt Q01543 1-452)
T1 sequence: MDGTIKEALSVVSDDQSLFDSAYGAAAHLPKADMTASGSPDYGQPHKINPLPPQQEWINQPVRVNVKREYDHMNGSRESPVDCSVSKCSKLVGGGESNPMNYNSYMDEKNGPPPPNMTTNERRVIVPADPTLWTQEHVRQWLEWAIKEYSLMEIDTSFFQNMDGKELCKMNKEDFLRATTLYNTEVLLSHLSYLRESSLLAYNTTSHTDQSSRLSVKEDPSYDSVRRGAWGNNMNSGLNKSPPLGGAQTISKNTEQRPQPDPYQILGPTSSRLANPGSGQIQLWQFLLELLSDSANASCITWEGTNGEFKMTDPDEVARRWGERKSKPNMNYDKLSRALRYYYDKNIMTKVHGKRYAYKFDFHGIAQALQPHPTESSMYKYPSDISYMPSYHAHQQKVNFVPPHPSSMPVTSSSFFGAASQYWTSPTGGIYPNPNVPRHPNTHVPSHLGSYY
Method in brief: (§1)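 Pools were built from human transcription factors expressed in yeast as GST fusions, captured on glutathione beads and DNA-barcoded, along with a tag-only sample. Incubation with 200 nmole of a 16-mer random double-stranded DNA library lasted 30 min at room temperature in Tris/NaCl/DTT/glycerol buffer, and was followed by washing, 0.1% formaldehyde crosslinking, proximity ligation, PCR amplification and Illumina NextSeq500 sequencing. Binding signal is the quotient of each hexamer's read frequency for a factor and its frequency for the tag-only sample.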

GABPA = target: T2, GABPA (Homo sapiens, UniProt Q06546 1-454)
T2 sequence: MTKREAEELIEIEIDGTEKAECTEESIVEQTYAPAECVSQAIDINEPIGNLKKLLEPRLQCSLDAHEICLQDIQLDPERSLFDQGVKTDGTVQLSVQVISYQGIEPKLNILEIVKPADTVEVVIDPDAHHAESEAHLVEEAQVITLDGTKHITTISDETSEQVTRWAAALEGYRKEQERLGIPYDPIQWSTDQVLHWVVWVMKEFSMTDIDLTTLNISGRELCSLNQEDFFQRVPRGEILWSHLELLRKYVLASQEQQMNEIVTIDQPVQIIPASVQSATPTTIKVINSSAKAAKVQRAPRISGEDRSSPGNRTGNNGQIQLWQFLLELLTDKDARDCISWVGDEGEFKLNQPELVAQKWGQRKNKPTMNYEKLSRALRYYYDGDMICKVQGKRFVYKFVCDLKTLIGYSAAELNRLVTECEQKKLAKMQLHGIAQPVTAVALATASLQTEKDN
Method in brief: as §1

ERG = target: T3, ERG (Homo sapiens, UniProt P11308 1-479)
T3 sequence: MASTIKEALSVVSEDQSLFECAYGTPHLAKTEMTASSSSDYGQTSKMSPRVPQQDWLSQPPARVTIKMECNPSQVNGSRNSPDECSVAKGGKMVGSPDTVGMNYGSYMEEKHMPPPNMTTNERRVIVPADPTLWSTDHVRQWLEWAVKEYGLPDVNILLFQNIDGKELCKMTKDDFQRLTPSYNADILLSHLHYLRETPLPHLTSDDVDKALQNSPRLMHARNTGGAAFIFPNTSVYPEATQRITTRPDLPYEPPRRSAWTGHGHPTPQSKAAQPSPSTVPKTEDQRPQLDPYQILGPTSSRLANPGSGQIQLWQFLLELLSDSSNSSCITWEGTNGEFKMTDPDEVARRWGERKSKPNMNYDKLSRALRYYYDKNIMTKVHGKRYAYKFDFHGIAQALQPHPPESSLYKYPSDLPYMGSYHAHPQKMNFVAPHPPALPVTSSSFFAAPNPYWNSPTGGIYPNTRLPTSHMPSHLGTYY
Method in brief: as §1

ELF1 = ELF1 (Homo sapiens, UniProt P32519 1-619)
Sequence of ELF1 (P32519 whole entry): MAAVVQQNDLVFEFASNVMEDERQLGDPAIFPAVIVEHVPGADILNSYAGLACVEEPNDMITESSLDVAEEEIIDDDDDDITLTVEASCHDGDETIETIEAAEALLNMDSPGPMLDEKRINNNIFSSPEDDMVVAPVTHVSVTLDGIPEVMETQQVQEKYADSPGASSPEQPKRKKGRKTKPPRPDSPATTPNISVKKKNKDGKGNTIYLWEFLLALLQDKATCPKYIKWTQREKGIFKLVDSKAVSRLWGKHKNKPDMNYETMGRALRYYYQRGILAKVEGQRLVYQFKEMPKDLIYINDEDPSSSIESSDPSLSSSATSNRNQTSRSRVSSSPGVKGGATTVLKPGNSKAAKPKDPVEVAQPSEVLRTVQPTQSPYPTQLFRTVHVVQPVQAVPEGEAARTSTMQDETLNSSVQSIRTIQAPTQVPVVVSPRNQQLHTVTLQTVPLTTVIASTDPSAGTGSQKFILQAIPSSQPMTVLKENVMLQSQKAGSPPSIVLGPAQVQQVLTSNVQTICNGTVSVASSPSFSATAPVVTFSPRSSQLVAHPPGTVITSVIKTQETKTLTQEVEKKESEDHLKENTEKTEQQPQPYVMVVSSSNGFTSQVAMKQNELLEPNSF
Method in brief: as §1

EHF = target: T4, EHF (Homo sapiens, UniProt Q9NZC4 1-300)
T4 sequence: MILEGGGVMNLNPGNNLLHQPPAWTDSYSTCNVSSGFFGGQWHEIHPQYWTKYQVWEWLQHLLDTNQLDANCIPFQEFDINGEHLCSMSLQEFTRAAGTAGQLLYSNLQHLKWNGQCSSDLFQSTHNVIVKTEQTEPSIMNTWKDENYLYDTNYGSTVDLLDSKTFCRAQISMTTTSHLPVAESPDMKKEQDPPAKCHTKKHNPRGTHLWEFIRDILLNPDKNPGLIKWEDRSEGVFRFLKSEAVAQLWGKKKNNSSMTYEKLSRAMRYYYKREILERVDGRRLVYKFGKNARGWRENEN
Method in brief: as §1

SPI1 = SPI1 (Homo sapiens, UniProt P17947 1-270)
Method in brief: as §1

SPIB = SPIB (Homo sapiens, UniProt Q01892 1-262)
Sequence of SPIB (Q01892 whole entry): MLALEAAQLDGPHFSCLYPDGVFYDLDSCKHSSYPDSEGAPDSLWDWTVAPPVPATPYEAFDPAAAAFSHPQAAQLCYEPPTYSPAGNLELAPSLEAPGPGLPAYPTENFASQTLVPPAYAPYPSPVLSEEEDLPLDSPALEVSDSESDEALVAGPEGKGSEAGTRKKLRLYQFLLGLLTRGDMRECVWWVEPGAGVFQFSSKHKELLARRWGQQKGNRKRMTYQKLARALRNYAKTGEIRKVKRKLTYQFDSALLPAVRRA
Method in brief: as §1

FEV = target: T5, FEV (Homo sapiens, UniProt Q99581 1-238)
T5 sequence: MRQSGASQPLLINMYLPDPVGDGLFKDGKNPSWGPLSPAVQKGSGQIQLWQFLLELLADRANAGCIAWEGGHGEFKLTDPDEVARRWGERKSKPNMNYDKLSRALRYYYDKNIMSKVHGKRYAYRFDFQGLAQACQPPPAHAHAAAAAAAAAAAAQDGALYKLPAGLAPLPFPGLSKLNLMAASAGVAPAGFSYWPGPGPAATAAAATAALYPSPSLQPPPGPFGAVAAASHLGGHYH
Method in brief: as §1

ETV5 = ETV5 (Homo sapiens, UniProt P41161 1-510)
Sequence of ETV5 (P41161 whole entry): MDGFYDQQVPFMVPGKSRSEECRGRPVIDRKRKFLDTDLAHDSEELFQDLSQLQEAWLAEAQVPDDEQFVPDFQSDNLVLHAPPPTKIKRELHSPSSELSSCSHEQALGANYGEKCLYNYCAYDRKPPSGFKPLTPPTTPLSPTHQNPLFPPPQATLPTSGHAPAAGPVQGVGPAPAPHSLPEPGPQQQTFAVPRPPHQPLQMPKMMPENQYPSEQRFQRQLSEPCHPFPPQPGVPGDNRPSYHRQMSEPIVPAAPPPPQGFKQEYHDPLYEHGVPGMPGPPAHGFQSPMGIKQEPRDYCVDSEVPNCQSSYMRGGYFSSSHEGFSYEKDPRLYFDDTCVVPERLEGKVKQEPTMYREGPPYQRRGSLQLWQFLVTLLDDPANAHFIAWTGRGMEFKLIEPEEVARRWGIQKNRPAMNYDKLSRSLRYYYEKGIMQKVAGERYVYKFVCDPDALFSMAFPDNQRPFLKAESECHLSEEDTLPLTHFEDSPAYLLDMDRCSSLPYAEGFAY
Method in brief: as §1

ELF4 = ELF4 (Homo sapiens, UniProt Q99607 1-663)
Sequence of ELF4 (Q99607 whole entry): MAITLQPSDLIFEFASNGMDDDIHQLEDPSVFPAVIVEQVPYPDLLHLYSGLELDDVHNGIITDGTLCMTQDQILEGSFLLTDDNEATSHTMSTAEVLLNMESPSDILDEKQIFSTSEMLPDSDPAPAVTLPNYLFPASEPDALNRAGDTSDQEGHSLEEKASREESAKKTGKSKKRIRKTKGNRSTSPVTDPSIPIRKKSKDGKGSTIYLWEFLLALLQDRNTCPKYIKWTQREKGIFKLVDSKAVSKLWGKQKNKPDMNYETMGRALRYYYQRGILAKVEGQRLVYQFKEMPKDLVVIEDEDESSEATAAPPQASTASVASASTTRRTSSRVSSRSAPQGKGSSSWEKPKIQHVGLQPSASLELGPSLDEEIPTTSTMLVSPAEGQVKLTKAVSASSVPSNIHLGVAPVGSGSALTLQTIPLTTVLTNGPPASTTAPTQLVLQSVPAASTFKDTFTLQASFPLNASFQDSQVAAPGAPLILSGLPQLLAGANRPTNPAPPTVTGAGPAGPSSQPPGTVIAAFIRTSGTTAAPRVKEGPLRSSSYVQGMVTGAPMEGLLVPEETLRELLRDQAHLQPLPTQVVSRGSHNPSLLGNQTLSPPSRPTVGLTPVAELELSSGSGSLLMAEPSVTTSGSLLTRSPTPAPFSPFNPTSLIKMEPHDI
Method in brief: as §1

ETV2 = target: T6, ETV2 (Homo sapiens, UniProt O00321 1-342)
T6 sequence: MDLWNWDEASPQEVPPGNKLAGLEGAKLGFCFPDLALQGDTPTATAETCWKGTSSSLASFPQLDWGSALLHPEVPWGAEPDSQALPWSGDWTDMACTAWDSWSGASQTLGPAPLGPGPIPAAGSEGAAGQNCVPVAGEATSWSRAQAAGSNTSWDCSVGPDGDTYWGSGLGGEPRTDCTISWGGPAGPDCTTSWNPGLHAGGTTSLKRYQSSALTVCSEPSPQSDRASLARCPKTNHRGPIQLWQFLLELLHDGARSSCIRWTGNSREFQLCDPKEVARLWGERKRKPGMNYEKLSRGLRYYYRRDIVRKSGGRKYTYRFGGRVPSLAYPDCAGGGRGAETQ
Method in brief: as §1

ELF3 = target: T7, ELF3 (Homo sapiens, UniProt P78545 1-371)
T7 sequence: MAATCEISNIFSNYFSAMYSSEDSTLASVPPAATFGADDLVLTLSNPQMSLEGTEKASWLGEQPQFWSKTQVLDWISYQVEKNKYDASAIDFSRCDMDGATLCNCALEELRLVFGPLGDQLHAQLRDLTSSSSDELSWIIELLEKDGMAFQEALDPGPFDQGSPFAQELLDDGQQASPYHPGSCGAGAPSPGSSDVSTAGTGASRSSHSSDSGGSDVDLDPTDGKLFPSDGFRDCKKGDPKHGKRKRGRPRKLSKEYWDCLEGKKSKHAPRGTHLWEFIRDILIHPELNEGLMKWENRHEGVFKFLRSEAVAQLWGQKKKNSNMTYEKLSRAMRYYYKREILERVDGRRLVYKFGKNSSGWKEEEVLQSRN
Method in brief: as §1

ETV1 = ETV1 (Homo sapiens, UniProt P50549 1-477)
Sequence of ETV1 (P50549 whole entry): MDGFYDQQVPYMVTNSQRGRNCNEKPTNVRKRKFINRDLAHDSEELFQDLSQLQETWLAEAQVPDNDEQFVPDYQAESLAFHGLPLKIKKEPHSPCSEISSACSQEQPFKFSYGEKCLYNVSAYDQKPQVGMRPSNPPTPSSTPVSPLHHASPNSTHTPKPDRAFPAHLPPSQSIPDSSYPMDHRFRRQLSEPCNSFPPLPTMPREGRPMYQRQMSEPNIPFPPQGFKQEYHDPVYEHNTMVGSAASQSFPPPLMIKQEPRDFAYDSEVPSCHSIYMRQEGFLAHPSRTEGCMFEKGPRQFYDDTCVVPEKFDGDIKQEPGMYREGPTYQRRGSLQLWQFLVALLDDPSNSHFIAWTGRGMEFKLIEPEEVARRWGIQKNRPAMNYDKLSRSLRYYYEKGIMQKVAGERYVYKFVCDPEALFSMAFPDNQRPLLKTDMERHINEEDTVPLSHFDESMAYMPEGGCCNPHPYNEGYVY
Method in brief: as §1

ERF = target: T8, ERF (Homo sapiens, UniProt P50548 1-548)
T8 sequence: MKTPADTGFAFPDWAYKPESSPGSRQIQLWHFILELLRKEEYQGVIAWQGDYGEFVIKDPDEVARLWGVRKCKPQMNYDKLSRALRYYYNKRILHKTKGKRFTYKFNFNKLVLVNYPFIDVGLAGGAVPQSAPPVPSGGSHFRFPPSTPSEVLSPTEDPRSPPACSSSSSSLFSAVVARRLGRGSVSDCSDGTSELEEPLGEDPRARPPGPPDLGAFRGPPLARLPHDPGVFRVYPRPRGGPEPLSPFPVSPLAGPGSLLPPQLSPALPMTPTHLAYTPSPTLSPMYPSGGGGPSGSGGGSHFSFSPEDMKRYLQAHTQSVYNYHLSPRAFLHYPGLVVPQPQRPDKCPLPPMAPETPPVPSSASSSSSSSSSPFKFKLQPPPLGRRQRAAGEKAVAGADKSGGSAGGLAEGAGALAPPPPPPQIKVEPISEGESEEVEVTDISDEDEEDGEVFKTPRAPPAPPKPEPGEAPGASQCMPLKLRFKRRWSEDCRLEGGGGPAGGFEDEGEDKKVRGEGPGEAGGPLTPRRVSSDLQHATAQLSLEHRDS
Method in brief: as §1

ETV3L = target: T9, ETV3L (Homo sapiens, UniProt Q6ZN32 1-361)
T9 sequence: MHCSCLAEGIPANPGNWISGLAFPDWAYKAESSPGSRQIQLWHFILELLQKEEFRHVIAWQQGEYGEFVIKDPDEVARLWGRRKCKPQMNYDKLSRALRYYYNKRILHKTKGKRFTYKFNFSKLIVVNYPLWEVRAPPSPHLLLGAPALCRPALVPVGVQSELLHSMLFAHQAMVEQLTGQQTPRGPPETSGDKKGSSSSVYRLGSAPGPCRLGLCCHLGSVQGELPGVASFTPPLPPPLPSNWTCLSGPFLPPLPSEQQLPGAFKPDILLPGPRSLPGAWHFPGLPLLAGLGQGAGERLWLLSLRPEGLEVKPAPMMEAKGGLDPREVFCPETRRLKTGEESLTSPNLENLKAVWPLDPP
Method in brief: as §1

ETS2 = target: T10, ETS2 (Homo sapiens, UniProt P15036 1-469)
T10 sequence: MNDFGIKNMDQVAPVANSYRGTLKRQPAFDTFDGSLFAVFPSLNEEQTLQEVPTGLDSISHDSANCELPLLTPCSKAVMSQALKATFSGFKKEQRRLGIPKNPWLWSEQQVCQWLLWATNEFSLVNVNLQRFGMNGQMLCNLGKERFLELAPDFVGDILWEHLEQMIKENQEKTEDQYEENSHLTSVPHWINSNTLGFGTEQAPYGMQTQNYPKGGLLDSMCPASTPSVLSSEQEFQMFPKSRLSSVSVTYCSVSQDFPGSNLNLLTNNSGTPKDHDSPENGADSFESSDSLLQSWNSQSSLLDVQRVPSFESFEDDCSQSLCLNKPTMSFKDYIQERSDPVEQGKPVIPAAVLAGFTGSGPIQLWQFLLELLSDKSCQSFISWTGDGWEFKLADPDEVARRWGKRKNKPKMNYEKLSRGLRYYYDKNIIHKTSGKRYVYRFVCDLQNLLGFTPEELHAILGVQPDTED
Method in brief: as §1

ETV3 = target: T11, ETV3 (Homo sapiens, UniProt P41162-2 1-143)
T11 sequence: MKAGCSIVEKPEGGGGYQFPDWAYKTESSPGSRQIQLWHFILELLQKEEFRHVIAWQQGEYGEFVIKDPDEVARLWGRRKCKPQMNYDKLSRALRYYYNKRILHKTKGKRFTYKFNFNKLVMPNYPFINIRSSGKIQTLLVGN
Method in brief: as §1

ETV6 = ETV6 (Homo sapiens, UniProt P41212 1-452)
Sequence of ETV6 (P41212 whole entry): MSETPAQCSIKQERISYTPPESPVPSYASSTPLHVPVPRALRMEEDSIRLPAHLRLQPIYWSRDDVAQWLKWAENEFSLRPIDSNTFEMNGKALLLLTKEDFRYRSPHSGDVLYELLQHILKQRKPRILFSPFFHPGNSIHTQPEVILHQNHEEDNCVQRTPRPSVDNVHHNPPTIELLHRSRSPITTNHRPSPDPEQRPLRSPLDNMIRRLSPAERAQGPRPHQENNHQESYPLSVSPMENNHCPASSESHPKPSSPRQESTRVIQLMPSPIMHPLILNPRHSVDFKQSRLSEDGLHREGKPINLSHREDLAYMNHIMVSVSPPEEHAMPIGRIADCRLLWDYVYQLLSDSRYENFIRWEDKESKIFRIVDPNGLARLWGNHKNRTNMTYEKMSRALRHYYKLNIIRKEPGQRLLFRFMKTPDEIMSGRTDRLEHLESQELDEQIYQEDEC
Method in brief: as §1

CGCGAC
binding signal (FLI1): 1.08 fold enrichment (6-mer frequency, TF over GST control)
binding signal (GABPA): 1.09 fold enrichment (6-mer frequency, TF over GST control)
binding signal (ERG): 1.04 fold enrichment (6-mer frequency, TF over GST control)
binding signal (ELF1): 1.12 fold enrichment (6-mer frequency, TF over GST control)
binding signal (EHF): 1.12 fold enrichment (6-mer frequency, TF over GST control)
binding signal (SPI1): 1.08 fold enrichment (6-mer frequency, TF over GST control)
binding signal (SPIB): 1.11 fold enrichment (6-mer frequency, TF over GST control)
binding signal (FEV): 1.01 fold enrichment (6-mer frequency, TF over GST control)
binding signal (ETV5): 1.08 fold enrichment (6-mer frequency, TF over GST control)
binding signal (ELF4): 1.09 fold enrichment (6-mer frequency, TF over GST control)
binding signal (ETV2): 1.34 fold enrichment (6-mer frequency, TF over GST control)
binding signal (ELF3): 1.05 fold enrichment (6-mer frequency, TF over GST control)
binding signal (ETV1): 1.06 fold enrichment (6-mer frequency, TF over GST control)
binding signal (ERF): 1.16 fold enrichment (6-mer frequency, TF over GST control)
binding signal (ETV3L): 1.04 fold enrichment (6-mer frequency, TF over GST control)
binding signal (ETS2): 1.12 fold enrichment (6-mer frequency, TF over GST control)
binding signal (ETV3): 1.04 fold enrichment (6-mer frequency, TF over GST control)
binding signal (ETV6): 1.04 fold enrichment (6-mer frequency, TF over GST control)

From PMC7862700, “An all-to-all approach to the identification of sequence-specific readers for epigenetic DNA modifications on cytosine”
